The list is not random: actives were taken first. Their share in the collection is about 14%.
Pf growth 96h – P. falciparum growth inhibition at 96 hour, primary screen for plastid delayed-death inhibitors; P. falciparum luciferase reporter growth, 96 h; Potency, µM (titrated, usually from 28.7 µM), most hits filed as inhibitors; 6.9% of 320,000 active; AID 504834
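P. falciparum expressing integrated firefly luciferase, in erythrocytes at 2% hematocrit, 0.05% parasitemia, incubated with compounds 96 h at 37 C, 5% CO2. Growth inhibition read as loss of luminescence; two-generation exposure targets delayed-death apicoplast inhibitors.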
Pf growth 48h – P. falciparum growth inhibition at 48 hours (one generation). Potency, µM (doses to about 28.7 µM), most hits filed as inhibitors. P. falciparum luciferase growth in erythrocytes, 48 h. 5.9% of 310,000 active
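Read-out is firefly luciferase luminescence from an integrated reporter in P. falciparum, so falling signal marks reduced parasite growth. Infected erythrocytes were at 2% hematocrit and 0.1% parasitemia (final) in Albumax-supplemented RPMI 1640.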
Sm TGR block – inhibitors of Schistosoma mansoni thioredoxin glutathione reductase; 3% of 360,000 active; Q962Y6; purified TGR, DTNB reduction, TNB absorbance 405 nm; Potency, µM (titrated, usually from 114 µM), most hits filed as inhibitors; further: nearly all actives have a fitted effect of over 60% in size
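Kinetic colorimetric format: TGR-catalysed, NADPH-driven DTNB reduction monitored via TNB absorbance. Enzyme dispensed at 20 nM; compound exposure 15 min at room temperature before reaction start.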
Giardia FBPA inh – blocks Giardia fructose-bisphosphate aldolase activity | 0.71% of 290,000 active | Potency, µM (series often up to 59.6 µM), usual class: inhibitors | purified Giardia FBPA; further: nearly all actives have a fitted effect of over 55% in size
Target sequence (A8B2U2 whole entry, looked up): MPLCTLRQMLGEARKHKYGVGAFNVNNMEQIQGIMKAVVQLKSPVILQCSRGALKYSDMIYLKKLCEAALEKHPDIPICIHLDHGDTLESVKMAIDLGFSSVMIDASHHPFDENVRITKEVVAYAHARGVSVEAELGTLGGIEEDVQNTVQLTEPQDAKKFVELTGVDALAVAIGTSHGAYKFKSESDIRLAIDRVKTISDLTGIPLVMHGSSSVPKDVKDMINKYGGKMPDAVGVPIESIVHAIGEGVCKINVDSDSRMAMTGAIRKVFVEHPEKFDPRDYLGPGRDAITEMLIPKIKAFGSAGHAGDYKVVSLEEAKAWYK
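Giardia FBPA (40 nM reagent) was preincubated 10 min at RT with compound (up to 57.5 uM final), then substrate plus GAPDH/TPI/NAD/arsenate coupling system with diaphorase/resazurin was added; resorufin fluorescence (525/598 nm) was read after 20 min.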
HCMV inh – blocks human cytomegalovirus replication. HFF cells, HCMV-luciferase reporter, 72 h; hits give low values. activity change, negative = inhibition, % at 57.5 µM. 4.5% of 410,000 active. AID 1259415; in the data active means activity change below about -60%; inconclusive means no clear call, values can overlap the other calls; inactive means above about -39%
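Compounds were evaluated in HFFs infected with an HCMV luciferase reporter virus (MOI 1 PFU/cell). Luciferase in lysates collected 72 h post infection served as the replication measure.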
Large screens that a line does not name were inactive. Unless noted, the call rests on the fitted dose curve; in most records, active means well fitted curve in the direction sought with a large enough effect; inconclusive means small, poorly fitted or top-dose-only effect, or another doubt; inactive means no such curve, though single readings can be large; an effect the other way counts as inactive or inconclusive.

CC(=O)Nc1ccc(NC(=O)c2c([N+](=O)[O-])cnn2C)cc1	Pf growth 96h inconclusive
CNC1=CN=C(c2ccccc2)c2cc(Cl)ccc2N1	none (no result: Pf growth 96h, Pf growth 48h, Sm TGR block, HCMV inh)
COc1ccc(C(N)c2csc(Nc3ccc(C(=O)NCCCO)cn3)n2)cc1 (stereo not given)	none (no result: Pf growth 96h, Pf growth 48h, Sm TGR block, Giardia FBPA inh)
COc1cccc(C2CC(c3ccccc3OC)n3ncnc3N2)c1 (stereo not given)	none (no result: Pf growth 48h)
CC(=O)N1CCN(c2ccccc2NC(=O)COc2cc(C)ccc2C(C)C)CC1	Pf growth 48h inconclusive, HCMV inh inconclusive (no result: Pf growth 96h)
COc1ccc(-c2nc(CS(=O)CC(=O)NCc3ccc(Cl)cc3)c(C)o2)cc1OC (stereo not given)	Pf growth 96h inconclusive, Sm TGR block 45µM
Cn1cccc1C(=O)N1CCC2(CC1)CN(C(c1ccccc1)c1ccccc1)C2	none (no result: Pf growth 96h, Pf growth 48h, Sm TGR block, HCMV inh)
Cc1ccc(-c2cc(-c3ccc(C)cc3)[n+](-c3ccc(C(=O)O)cc3)c(-c3ccc(C)cc3)c2)cc1	Pf growth 96h inconclusive (no result: Pf growth 48h, Giardia FBPA inh)
CC(C)CCOP(=O)(c1ccc(N(C)C)cc1)C(Nc1ccccc1)c1ccc(N(C)C)cc1 (stereo not given)	Pf growth 96h inconclusive, Pf growth 48h inconclusive
O=C(COC(=O)CN1C(=O)C2CCCCC2C1=O)Nc1cc(F)ccc1F (stereo not given)	none (no result: Giardia FBPA inh)
COc1ccc(C(=O)Nc2cc(C(C)C)c(O)c(S(=O)(=O)c3ccc(OC)cc3)c2C)cc1	HCMV inh -104 (no result: Pf growth 96h, Pf growth 48h, Giardia FBPA inh)
O=C(Nc1ccc(N2CCOCC2)cc1)c1ccc(Cl)c(S(=O)(=O)N2CCCCC2)c1	Pf growth 96h inconclusive, Pf growth 48h 10.4µM, HCMV inh -62.5 (no result: Giardia FBPA inh)
c1ccc(CNc2nc3ccccc3c3nc(-c4ccccc4)nn23)cc1	none (no result: Pf growth 96h, Pf growth 48h, Giardia FBPA inh)
COc1ccc(CNC(=O)C2CCNCC2)cc1	Sm TGR block 45µM
Cc1cc(SCC(=O)NCC(c2cccs2)N2CCOCC2)c(C)cc1Br (stereo not given)	Pf growth 96h inconclusive, Pf growth 48h inconclusive (no result: Giardia FBPA inh)
CN1CCN(c2ccc3sc(-n4ccc5ccccc54)nc3c2)CC1	HCMV inh -104 (no result: Pf growth 96h, Pf growth 48h, Sm TGR block, Giardia FBPA inh)
O=c1cc(-c2ccccc2)c2cc(Cl)c3c(c2o1)CN(Cc1ccccc1)CO3	none (no result: Pf growth 96h, Pf growth 48h, Giardia FBPA inh)
CC1(CCl)CN1S(=O)(=O)c1ccccc1 (stereo not given)	Sm TGR block 40µM
CCOc1ccccc1N1CCN(C(=O)c2cc(-c3cccnc3)nc3c(Cl)cccc23)CC1	Pf growth 48h 3.3µM (no result: Giardia FBPA inh, HCMV inh)
O=C(O)c1cccc(-n2c(/C=C/c3ccc([N+](=O)[O-])cc3)nc3ccccc3c2=O)c1	Pf growth 96h inconclusive, Pf growth 48h inconclusive, HCMV inh -62
Brc1ccc(-c2nc3ncccn3c2NC2CCCCC2)o1	Sm TGR block 35.5µM, HCMV inh inconclusive (no result: Pf growth 48h)
COc1ccc(N2CCN(C(=O)C3Cc4ccccc4N3C(C)=O)CC2)cc1 (stereo not given)	none (no result: Pf growth 96h, Pf growth 48h, Giardia FBPA inh)
O=S(=O)(Nc1ccc2nc(-c3cccc(Cl)c3)nn2c1)c1ccco1	none (no result: Pf growth 96h, Pf growth 48h, Sm TGR block, Giardia FBPA inh)
COc1ccc(C2Nc3ccccc3C(=O)N2c2ccc(C)cc2)cc1Cn1nnc2ccccc21 (stereo not given)	Pf growth 96h inconclusive, Pf growth 48h 13.1µM
CCCC1COC(Cn2cncn2)(c2ccc(Cl)cc2Cl)O1 (stereo not given)	Pf growth 48h 12µM
Cc1ccc2oc(=O)c(/C=C(\O)c3sc(C)nc3C)nc2c1	Pf growth 96h 10µM, Pf growth 48h inconclusive
CCOc1ccc(CC2NCCc3cc(OCC)c(OCC)cc32)cc1OCC (stereo not given)	Pf growth 96h inconclusive, Pf growth 48h 12µM
COc1ccc(OC)c(N2C(=O)CC(=O)NC2=O)c1	HCMV inh inconclusive
CCOC(=O)c1cc(C(C)(C)C)oc1CNC(=O)c1c(C)oc2c1CCCC2	Pf growth 96h inconclusive, Pf growth 48h 15µM
CC1CCN(C(=O)Cn2cc(SCC(=O)NCc3ccc(F)cc3)c3ccccc32)CC1	HCMV inh inconclusive (no result: Pf growth 96h, Pf growth 48h, Giardia FBPA inh)
Cc1ccc(C(=O)OC(C)C(=O)NC2CCCCC2)cc1S(=O)(=O)N1CCCCC1 (stereo not given)	Pf growth 96h inconclusive, Pf growth 48h 7.4µM (no result: Giardia FBPA inh)
COc1ccc(S(=O)(=O)N(C)CC(=O)N2CCCCCC2)cc1OC	Pf growth 96h 9.3µM
NC(=O)Nc1ccc(C(=O)N2CCN(S(=O)(=O)Cc3ccccc3)CC2)cc1	Pf growth 96h inconclusive, Pf growth 48h inconclusive (no result: Giardia FBPA inh)
Cc1ccccc1-n1c(/C=C/c2ccc(N(C)C)cc2)nc2ccccc2c1=O	HCMV inh -82 (no result: Pf growth 96h, Pf growth 48h, Giardia FBPA inh)
O=C(NC(=S)N1CCCCCC1)c1ccc(Cl)cc1Cl	Pf growth 96h 9.3µM, Pf growth 48h inconclusive
C[N+]12CCC(CC1)C(=C(c1ccccc1)c1ccccc1)C2	Pf growth 96h 0.59µM, Pf growth 48h 0.74µM, HCMV inh inconclusive
N#CC(c1ccccc1)(c1ncc(C(F)(F)F)cc1Cl)N1CCOCC1 (stereo not given)	none
COc1ccc(OCC2CCNCC2)cc1	Sm TGR block 35µM
